Measured values taken from US20150152398, “Endoribonuclease and Methods of Use Thereof” (The Regents of the University of California, published 2015).

Target: T1, TtCas6A (TTHA0078, Cas6) (Thermus thermophilus HB8)
T1 chain: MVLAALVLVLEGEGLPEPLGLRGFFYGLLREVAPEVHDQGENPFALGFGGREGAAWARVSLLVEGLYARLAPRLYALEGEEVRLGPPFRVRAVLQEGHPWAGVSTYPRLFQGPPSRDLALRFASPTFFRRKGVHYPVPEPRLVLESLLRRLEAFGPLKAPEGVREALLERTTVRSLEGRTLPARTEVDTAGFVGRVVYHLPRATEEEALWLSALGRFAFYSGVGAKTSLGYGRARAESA
Assay: EMSA; Kd in FIG. 24C only
Conditions: chain copies: 2 stated (dimer in solution); hairpin; ssRNA; [17,28]
Excerpt: FIG. 22 illustrates that TtCas6A and TtCas6B both cleave repeats R1 and R3 and retain their cleaved products. (A) Sequences and predicted secondary structures of T. thermophilus CRISPR repeats. Sites of cleavage are indicated with blue arrows. TtCas6e (TTHB192) cleaves repeat R2, while TtCas6A (TTHA0078) and TtCas6B (TTHB231) both cleave repeats R1 and R3. (B) Cleavage product binding affinities of TtCas6A and TtCas6B enzymes. Maltose binding protein (MBP)-fused TtCas6A or TtCas6B were bound to in 5′-radiolabelled, vitro transcribed R1 and R3 RNAs. Bound and unbound fractions were resolved by electrophoresis on a native polyacrylamide gel and visualized by phosphorimaging. The data for these and all subsequent binding assays were fit with standard binding isotherms (solid line). Error bars on each data point denote standard error of the mean (SEM) from three independent experiments. (C) Experiments to confirm single turnover. RNA cleavage assays were carried out at indicated protein:RNA ratios. RNA cleavage was monitored using denaturing polyacrylamide gel electrophoresis. The data from these and all subsequent endoribonuclease activity assays were fit with single exponential curves to yield first-order rate constants. (Top to bottom: FIG. 22A, SEQ ID NOs: 1, 2, 55).
To test the importance of the stem sequence for substrate RNA recognition by TtCas6A, a series of EMSAs was performed using R1 repeat-derived RNAs that carried single base pair substitutions (C-G→A-U). All mutant RNAs contained the complete 5′ segment and additional two nucleotides downstream of the cleavage site. Compared to the wild-type RNA, substitution of any of the four C-G base pairs in the stem led to about five-fold decrease in affinity (FIG. 24C). This is consistent with the observation that the lower three C-G base pairs are specifically read out by Arg129. The binding defect observed upon mutation of the closing (uppermost) base pair could be due to loss of stability of the stem-loop structure, which is determined by the closing base-pair (Serra et al, 1993). […]

Sequence	binding signal
GUUGCAAGGGAUUGAGACCCGUAAGGGUAU	~5 fold lower affinity than wild-type RNA

Same assay, conditions: chain copies: 2 stated (dimer in solution); hairpin; ssRNA; [18,27]

Sequence	binding signal
GUUGCAAGGGAUUGAGCACCGUAAGGUGAU	~5 fold lower affinity than wild-type RNA

Same assay, conditions: chain copies: 2 stated (dimer in solution); hairpin; ssRNA; [19,26]

Sequence	binding signal
GUUGCAAGGGAUUGAGCCACGUAAGUGGAU	~5 fold lower affinity than wild-type RNA
